Source: PubChem BioAssay
TROY signal inh = inhibitors of TROY-driven NF-kB signaling, primary screen, Q293 LMP1-TROYcd cells, NF-kB luciferase, uHTS; Q293 LMP1-TROYcd NF-kB luciferase reporter, 4 h; inhibition, % at 10 µM; 360,000 tested, 0.98% active; AID 1347056, 2019;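 active = compounds whose plate-normalised and pattern-corrected inhibition of the luciferase reporter signal at the single screening dose is 50% or more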
LMP1 NFkB inh = EBV LMP1-driven NF-kappaB luciferase reporter inhibitors, primary screen, cell-based, luminescence, single point; LMP1-induced NF-kappaB luciferase reporter cells; inhibition, % at 12.5 µM; 350,000 tested, 0.69% active; in the data active = inhibition above about 41%;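 note: 0% = neutral control wells and 100% = reference inhibitor control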
LGR2 antag = inhibitors of bursicon-induced LGR2 CRE-luciferase signal, primary screen, cell-based, HEK293, CRE-luciferase reporter, bursicon stimulation; bursicon-stimulated, 4 h; inhibition, % at 9.99 µM; Drosophila bursicon receptor LGR2 (rickets); 380,000 tested, 0.35% active;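 active = drop in luminescence signal, shown as inhibition above about 50% in the replicate tests, limit read from the data, passing the limit was not always enough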;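 note: agonist challenge used bursicon conditioned medium at about half maximal strength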
TWEAK Fn14 block = inhibitors of TWEAK-Fn14 signaling, primary screen, luciferase reporter cells, uHTS; TWEAK-stimulated Fn14 reporter cells, luciferase luminescence, 8 h; inhibition, % at 10 µM; 360,000 tested, 2% active; in the data active = inhibition above about 50%
EWS-Fli inh = EWS/Fli-driven NR0B1 reporter inhibitors, primary screen, A673 cells, NR0B1 luciferase, luminescence, MLPCN library | viability-normalised | inhibition, % at 12.6 µM | 350,000 tested, 0.67% active | AID 651661, 2012;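 active = mean inhibition of at least 50% after viability correction, with every replicate also passing that limit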;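 note: firefly luciferase signal divided by Alamar Blue viability fluorescence both relative to DMSO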
PAX8 inh HTS = inhibitors of PAX8-driven TPO luciferase reporter, primary screen, RMG-I cells, single concentration | 360,000 tested, 1.2% active | AID 652154, 2013 | inhibition, % at 12.6 µM | SteadyGlo, 24 h;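 active = mean replicate inhibition at least 60% with every replicate also reaching 60%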;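 note: luciferase light reporting Pax8 driven TPO promoter activity; plate controls were median of neutral control wells for no effect and mitoxantrone controls for full effect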
* marks the source's active call; other numbers are inactive results; ? = inconclusive; nt = not tested or not shown. Shown are actives, neighbours in structure and some others; about 3.1% of the full set was active somewhere.

SMILES	TROY signal inh	LMP1 NFkB inh	LGR2 antag	TWEAK Fn14 block	EWS-Fli inh	PAX8 inh HTS
CCCN(CC1CC1)c1nc(N)c(C#N)c(CC#N)c1C#N	9	-9	nt	13	nt	nt
O=C(NC1CCCC1)c1sc(=S)n2c1[nH]c(=O)c1ccccc12	72*	6	nt	-3	nt	nt
O=C(Nc1ccc([N+](=O)[O-])cc1)Nc1ccc(OC(F)F)c(Cl)c1	61*	68*	20	82*	nt	83*
CO[C@H]1CN(C)C(=O)c2ccc(NC(=O)Nc3cccc(F)c3)cc2OC[C@H](C)NC[C@H]1C	nt	nt	-4	nt	-11	11
C[C@@H]1CCCCO[C@@H](CN(C)C)[C@@H](C)CN([C@H](C)CO)C(=O)c2cc(NC(=O)Nc3cccc4ccccc34)ccc2O1	nt	nt	18	nt	4	-4
Cc1onc(-c2ccccc2)c1C(=O)NC(=S)NNC(=O)c1ccc(O)cc1O	9	43*	11	38	nt	86*
O=C(CSc1nc2ccc(NC(=O)c3ccccc3C(=O)O)cc2s1)Nc1ccc(F)c([N+](=O)[O-])c1	-26	7	8	-17	3	-23
Cc1ccc(-c2nc3ccc([N+](=O)[O-])cc3[nH]2)cc1	17	-32	54*	51*	-16	-51
NNc1nc(-c2ccccc2)nc2sc3c(c12)CCCC3	72*	-8	7	79*	nt	-110
c1ccc2nc(-c3ccc(N4CCOCC4)cc3)ccc2c1	53*	66*	nt	90*	nt	nt
COCC(=O)N(C)C[C@@H]1Oc2ncc(C#C[C@@H](C)O)cc2C(=O)N([C@@H](C)CO)C[C@H]1C	nt	nt	-4	nt	0	nt
COc1ccc(NC(=O)c2cc3c(CO)cnc(C)c3oc2=Nc2cccc(F)c2)c(OC)c1	13	47*	-4	-7	-4	10
CC(=O)c1sc(NC(=O)C=C(C)C)nc1C	-39	-14	nt	-12	nt	nt
O=C(CC[C@H]1O[C@@H](n2ccc(=O)[nH]c2=O)[C@H](O)[C@@H]1O)N[C@@H](Cc1ccccc1)C(=O)NCC1CCCO1 (stereo partly drawn)	54*	nt	-7	-5	1	28
O=[N+]([O-])c1cc(Cl)ccc1Oc1ccc(-c2nnco2)cc1	62*	-3	-18	12	7	-3
C[C@@H]1CN([C@H](C)CO)C(=O)Cc2cc(N(C)C)ccc2O[C@H]1CN(C)CC1CC1	nt	nt	-13	nt	9	-9
Cc1nc(NC(=O)c2ccco2)sc1C(=O)O	36	0	13	59*	-18	11
Cc1cccc(N2NC(=O)/C(=C/c3ccc(-c4ccc(Cl)c(C(=O)O)c4)o3)C2=O)c1	12	2	4	6	1	9
CCC(=O)N[C@H]1CC[C@@H](CCNC(=O)Nc2ccc(C(F)(F)F)cc2)O[C@@H]1CO	nt	nt	7	nt	-15	7
O=C(Cc1cn(Cc2cccc(Cl)c2)c2ccccc12)N1CCCCCC1	32	3	19	39	7	3
Cc1ccc(N=CC2=C(O)CC(c3ccc(Cl)cc3)CC2=O)cc1 (stereo not drawn)	14	-10	12	-30	6	146*
O=[N+]([O-])c1ccc(NN=Cc2cccc([N+](=O)[O-])c2)cc1	-51	-9	-7	-27	-23	-12
O=C(N/N=C/c1ccc(F)cc1)c1ccc(-n2cnnn2)cc1	-7	10	9	35	-12	45
FC(F)(F)c1cccc(NC(=S)Nc2ccc(Cl)c(Cl)c2)c1	-24	10	6	-5	5	1
COc1ccc(-n2nc(C(=O)NCC(=O)Nc3cc(OC)c(OC)c(OC)c3)c3ccccc3c2=O)cc1Cl	5	37	-2	36	8	81*
SMILES	TROY signal inh	LMP1 NFkB inh	LGR2 antag	TWEAK Fn14 block	EWS-Fli inh	PAX8 inh HTS
COc1ccc(S(=O)(=O)Nc2ccc3c(c2)C(=O)N([C@H](C)CO)C[C@H](C)[C@@H](CN(C)C)OCCCC[C@@H](C)O3)cc1	nt	nt	-13	nt	4	-9
CC(C)NC(=O)N(C)C[C@@H]1Oc2c(NC(=O)c3ccncc3)cccc2C(=O)N([C@H](C)CO)C[C@H]1C	nt	nt	-14	nt	-6	-12
CCOCC(=O)Nc1nc2ccc(C)cc2s1	6	-1	nt	20	nt	nt
C[C@H](CO)N1C[C@H](C)[C@H](CN(C)C(=O)C2CCC2)Oc2ncc(-c3ccc(F)cc3)cc2C1=O	nt	nt	0	nt	0	nt
CC(C)=C1C2CCC1C(C(=O)Nc1sc(C)c(-c3ccc(C(C)C)cc3)c1C(N)=O)C2C(=O)O (stereo not drawn)	51*	9	19	36	4	28
O=C1C(C=NCc2ccncc2)=C(O)c2ccccc21	-2	1	nt	21	nt	nt
COc1cccc(/C=C2\SC(=S)N(CCCC(=O)N3CCCC3)C2=O)c1	-9	-9	-12	-7	nt	36
CC(C)C#Cc1ccc2c(c1)O[C@H](CN(C)C(=O)c1ccncc1)[C@@H](C)CN([C@H](C)CO)S2(=O)=O	nt	nt	-25	nt	3	0
NS(=O)(=O)c1ccc(CCNC(=O)c2ccncc2)cc1	-7	-2	3	18	-1	7
O=C(CSCc1ccccc1)NNC(=S)Nc1cccc(Cl)c1Cl	nt	-4	nt	64*	nt	nt
COc1ccc(CNC(=O)C(c2ccncc2)N(C(=O)Cc2cccs2)c2ccccc2)cc1 (stereo not drawn)	-22	0	-8	0	5	7
CCOC(=O)N1CCN(Cc2ccccc2Cl)CC1	-17	6	nt	2	nt	nt
C=CCN=C1NN=C(c2ccc3c(c2)OCCO3)CS1	69*	47*	?	67*	58*	-31
COC(=O)c1ccc(NCc2c(O)ccc(O)c2Br)cc1Cl	23	-48	-38	80*	72*	6
Cc1ccc(CS(=O)(=O)c2ccc(C(=O)N3CCN(c4ccccn4)CC3)cc2[N+](=O)[O-])cc1	42	18	22	50*	18	31
CCOC(=O)N1CCN(S(=O)(=O)c2ccc(C(=O)NNc3nc4c(C)cc(C)cc4s3)cc2)CC1	-1	nt	nt	-7	-12	52
Cc1cccc(C)c1NC(=O)CN(C)C(=O)Cc1cccc(C(F)(F)F)c1	28	6	-1	55*	3	-2
Oc1ccc2ccccc2c1/C=N/Nc1nnc(-c2ncc[nH]2)c2ccccc12	6	59*	nt	31	nt	nt
COc1cc(N/N=C/c2ccc(N(C)C)cc2)ncn1	43	23	74*	60*	-3	5
